Reference: article PMC4336329 (PLoS ONE, 2015)
Out of some 310,000 compounds screened, about 14,000 (4.5%) showed an effect of 50% or more. The effect is printed as a negative number. What follows is part of a selection rich in strong results, with near analogues and random picks from the rest.

Target: human ether-à-go-go-related gene (hERG) potassium channel (human, UniProt Q12809)
Test: primary screen, population patch clamp on CHO cells stably expressing hERG; higher = less effect of the substance
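Also: peak tail current of the secondary pulse compared with the same well before compound.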

Sequence of human ether-à-go-go-related gene (hERG) potassium channel (Q12809 whole entry, looked up): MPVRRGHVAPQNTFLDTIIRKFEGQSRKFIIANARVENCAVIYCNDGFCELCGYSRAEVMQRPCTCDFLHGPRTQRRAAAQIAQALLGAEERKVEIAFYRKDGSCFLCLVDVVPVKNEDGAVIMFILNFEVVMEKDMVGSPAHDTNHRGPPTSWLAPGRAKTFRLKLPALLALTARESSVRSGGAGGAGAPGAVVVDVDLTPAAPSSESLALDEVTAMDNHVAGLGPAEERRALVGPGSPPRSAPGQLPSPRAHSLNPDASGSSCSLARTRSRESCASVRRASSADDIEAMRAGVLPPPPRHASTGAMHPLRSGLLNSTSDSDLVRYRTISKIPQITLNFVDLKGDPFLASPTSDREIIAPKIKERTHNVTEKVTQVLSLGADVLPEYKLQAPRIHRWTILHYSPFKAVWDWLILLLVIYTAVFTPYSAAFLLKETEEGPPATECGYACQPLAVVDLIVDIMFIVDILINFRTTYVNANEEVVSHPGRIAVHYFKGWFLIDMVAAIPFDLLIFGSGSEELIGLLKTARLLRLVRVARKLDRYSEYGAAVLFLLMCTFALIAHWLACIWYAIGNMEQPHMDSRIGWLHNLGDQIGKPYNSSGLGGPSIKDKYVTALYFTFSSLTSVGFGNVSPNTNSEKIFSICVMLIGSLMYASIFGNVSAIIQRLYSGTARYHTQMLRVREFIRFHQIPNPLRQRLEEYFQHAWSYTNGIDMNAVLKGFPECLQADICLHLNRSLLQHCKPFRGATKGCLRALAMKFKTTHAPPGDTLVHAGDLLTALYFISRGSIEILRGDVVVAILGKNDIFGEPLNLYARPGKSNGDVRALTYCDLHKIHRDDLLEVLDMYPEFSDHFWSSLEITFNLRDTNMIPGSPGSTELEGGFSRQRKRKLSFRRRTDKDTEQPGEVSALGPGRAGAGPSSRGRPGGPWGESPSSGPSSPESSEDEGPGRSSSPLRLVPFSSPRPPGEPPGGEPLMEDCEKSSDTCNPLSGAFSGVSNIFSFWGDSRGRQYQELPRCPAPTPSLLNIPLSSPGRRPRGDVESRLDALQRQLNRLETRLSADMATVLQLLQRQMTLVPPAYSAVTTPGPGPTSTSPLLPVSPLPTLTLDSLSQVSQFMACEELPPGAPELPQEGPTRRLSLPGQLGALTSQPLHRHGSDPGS

Going from `Cc1ccc(N2CCN(C3=NC(=O)C(Cc4ccccc4)S3)CC2)cc1` (stereo not shown) to `Cc1cccc(N2CCN(C3=NC(=O)C(Cc4ccccc4)S3)CC2)c1` (stereo not shown), the “hERG current change (%, negative = inhibition) at 10uM” value rises from -40.1% to -30.7%.

Compared with `Cc1cccc(CC2SC(N)=NC2=O)c1.Cl` (stereo not shown), `NC1=NC(=O)C(Cc2ccccc2)S1` (stereo not shown) is lower in “hERG current change (%, negative = inhibition) at 10uM” value: 19.9% for the first, 2.01% for the second.

Going from `Cc1cccc(CC2SC(N3CCN(c4ccccc4)CC3)=NC2=O)c1` (stereo not shown) to `O=C1N=C(N2CCN(c3ccccc3)CC2)SC1Cc1ccccc1` (stereo not shown), the “hERG current change (%, negative = inhibition) at 10uM” value falls from -53.5% to -66.4%.

First: O=c1c2[nH]c3cccc(Cl)c3c2ncn1Cc1ccncc1
Second: O=C(Nc1nnc(Cc2ccc(Cl)cc2)s1)c1cccnc1
The “hERG current change (%, negative = inhibition) at 10uM” value of the first is lower: -13.6% for the first, 13.9% for the second.

Compared with `CN(C)S(=O)(=O)c1ccc(Cl)c(NC(=O)CN2C(=O)NC3(CCc4ccccc43)C2=O)c1` (stereo not shown), `CCc1ccccc1OCC(=O)Nc1cc(S(=O)(=O)N(CC)CC)ccc1N1CCOCC1` is higher in “hERG current change (%, negative = inhibition) at 10uM” value: -18% for the first, -7.83% for the second.

Going from `CC(C)C(NS(=O)(=O)c1ccc2c(c1)oc(=O)n2C)C(=O)N1CCN(C2CCCCC2)CC1` (stereo not shown) to `COc1ccc(NC(=O)CSc2nnc(C3CC3)n2C)cc1S(=O)(=O)N1CCOCC1`, the “hERG current change (%, negative = inhibition) at 10uM” value falls from 2.88% to -0.595%.

Compared with `Cc1ccc(C)c(NC(=O)C2CCCN2C(=O)OC(C)(C)C)c1` (stereo not shown), `Cc1ccc(N2CC(C(=O)Nc3ccccc3C(=O)NC3CCCCC3)CC2=O)cc1C` (stereo not shown) is lower in “hERG current change (%, negative = inhibition) at 10uM” value: 1.04% for the first, -17.9% for the second.

Going from `O=C(CN(CCc1ccccc1)S(=O)(=O)c1ccc(Cl)cc1)N/N=C/c1ccccc1C(=O)O` to `Cc1ccc(N(CC(=O)NCCSc2nc3ccccc3s2)S(=O)(=O)c2ccccc2)c(C)c1`, the “hERG current change (%, negative = inhibition) at 10uM” value falls from 14.6% to -42.1%.

Going from `CCOc1ccc2nc(NCCNC(=S)NCCCN(C)C)c(C#N)cc2c1` to `CCCn1nc2cc(C(=O)NCc3ccc(C)cc3)ccc2c1OCC`, the “hERG current change (%, negative = inhibition) at 10uM” value falls from 1.89% to -1.4%.

Compared with `O=C(c1ccc(C(F)(F)F)cc1)c1c[nH]c(C(=O)NCCCn2ccnc2)c1`, `CC(C)(C)c1ccc(C(=O)c2c[nH]c(C(=O)NCCCn3ccnc3)c2)cc1` is lower in “hERG current change (%, negative = inhibition) at 10uM” value: -70.4% for the first, -71.3% for the second.

Going from `O=C(NCCCn1ccnc1)c1ccc(C(F)(F)F)cc1` to `COc1ccc(C(=O)c2c[nH]c(C(=O)NCCCn3ccnc3)c2)cc1`, the “hERG current change (%, negative = inhibition) at 10uM” value rises from -10.8% to 0.775%.

First: O=C(c1ccccc1)c1c[nH]c(C(=O)NCCCn2ccnc2)c1
Second: CCC(=O)c1c[nH]c(C(=O)NCCCn2ccnc2)c1
The “hERG current change (%, negative = inhibition) at 10uM” value of the first is lower: 5.27% for the first, 9.18% for the second.

Going from `Cc1ccc(/C=N/NS(=O)(=O)c2ccc([N+](=O)[O-])cc2)o1` to `COP(=O)(OC)C(Nc1ccc([N+](=O)[O-])cc1)c1ccccc1` (stereo not shown), the “hERG current change (%, negative = inhibition) at 10uM” value falls from 26.4% to -36.1%.

Going from `Cc1c(NC(=O)c2cccs2)c(=O)n(-c2ccccc2)n1C` to `Cc1sc(NC(=O)/C=C/c2ccc3c(c2)OCO3)nc1-c1ccccc1`, the “hERG current change (%, negative = inhibition) at 10uM” value rises from 3.8% to 8.5%.

Going from `CCCC(Oc1ccc(Br)cc1)c1nc2c3cc(OC)c(OC)cc3nc(=S)n2[nH]1` (stereo not shown) to `COc1ccc(Cl)cc1NC(=O)c1nnn(CC(=O)Nc2ccc(OC)c(OC)c2)c1N`, the “hERG current change (%, negative = inhibition) at 10uM” value rises from 14.5% to 15.1%.

Compared with `Cc1cccc2c1NC(C)CC2C.Cl` (stereo not shown), `CC(c1c(O)c2ccccc2[nH]c1=O)C1(C)CCC(O)C(C)(C)O1` (stereo not shown) is lower in “hERG current change (%, negative = inhibition) at 10uM” value: 8.01% for the first, -2.48% for the second.

First: COc1ccccc1CNC(=O)COC(=O)c1cc(C)oc1C
Second: Cc1noc(C)c1COc1ccc(C(=O)OCC(=O)NCCN2C(=O)CSC2=O)cc1
The “hERG current change (%, negative = inhibition) at 10uM” value of the first is higher: 0.456% for the first, -8.06% for the second.

Going from `COCCn1c(C)nnc1SCC(=O)NNC(=O)c1ccc(Cl)cc1` to `Cc1ccc(C(=O)OCC(=O)Nc2ccc(C(N)=O)cc2)s1`, the “hERG current change (%, negative = inhibition) at 10uM” value falls from 16.4% to 10.1%.

Going from `CCCNC(=O)c1ccc(N2CCC3(CC2)CC(c2ccc(Cl)cc2)=NO3)c([N+](=O)[O-])c1` to `CCCNC(=O)c1ccc(N2CCC3(CC2)CC(c2ccccc2)=NO3)c([N+](=O)[O-])c1`, the “hERG current change (%, negative = inhibition) at 10uM” value rises from -74.7% to -53%.

Going from `O=C(NCc1ccccc1)c1ccc(N2CCC3(CC2)CC(c2ccc(Cl)cc2)=NO3)c([N+](=O)[O-])c1` to `O=C(NCc1ccccc1)c1ccc(N2CCC3(CC2)CC(c2ccccc2)=NO3)c([N+](=O)[O-])c1`, the “hERG current change (%, negative = inhibition) at 10uM” value falls from 11.6% to 5.28%.

Compared with `COc1ccc(CNC(=O)c2ccc(N3CCC4(CC3)CC(c3ccc(Cl)cc3)=NO4)c([N+](=O)[O-])c2)cc1`, `CCCNC(=O)c1ccc(N2CCC3(CC2)CC(c2cccc(Br)c2)=NO3)c([N+](=O)[O-])c1` is lower in “hERG current change (%, negative = inhibition) at 10uM” value: 9.12% for the first, -14.2% for the second.

Compared with `COCc1cc(=O)n2[nH]cc(-c3ccccc3)c2n1`, `COc1ccc(Cl)cc1C(=O)N1CCC2(CC1)CC(=O)c1ccccc1O2` is lower in “hERG current change (%, negative = inhibition) at 10uM” value: 9.45% for the first, -80.5% for the second.

First: Cc1nc2ncnn2c(C)c1CCC(=O)NCc1ccco1
Second: O=C(CN(C(=O)CCC(=O)Nc1ccccn1)c1ccc(F)cc1)NCc1ccco1
The “hERG current change (%, negative = inhibition) at 10uM” value of the first is lower: -6.62% for the first, 14.2% for the second.

Going from `Cc1cccc(OCC(O)Cn2c(NCc3cccnc3)nc3c2c(=O)[nH]c(=O)n3C)c1` (stereo not shown) to `COc1cccc(CN2CCCCC2c2cccnc2)c1` (stereo not shown), the “hERG current change (%, negative = inhibition) at 10uM” value rises from -9.46% to 3.01%.

Compared with `COc1ccc(N2CC(C(=O)Nc3ccccc3C(=O)NC3CC3)CC2=O)cc1` (stereo not shown), `CCOc1ccc(N2CC(C(=O)Nc3ccccc3C(=O)NC3CC3)CC2=O)cc1` (stereo not shown) is lower in “hERG current change (%, negative = inhibition) at 10uM” value: -38.8% for the first, -76.7% for the second.

First: CC(C)Oc1ccc(N2CC(C(=O)Nc3ccccc3F)CC2=O)cc1 (stereo not shown)
Second: CCOc1ccc(N2CC(C(=O)Nc3ccccc3F)CC2=O)cc1 (stereo not shown)
The “hERG current change (%, negative = inhibition) at 10uM” value of the first is lower: -17.2% for the first, -13.5% for the second.

Compared with `CC(C)Oc1ccc(N2CC(C(=O)Nc3ccccc3C(=O)NC3CC3)CC2=O)cc1` (stereo not shown), `Cc1ccc(N2CC(C(=O)Nc3ccccc3C(=O)NC3CCCCC3)CC2=O)cc1` (stereo not shown) is higher in “hERG current change (%, negative = inhibition) at 10uM” value: -66.2% for the first, -5.81% for the second.

Compared with `O=C(NC1CCCCC1)c1ccccc1NC(=O)C1CC(=O)N(c2ccccc2)C1` (stereo not shown), `O=C(NC1CCCCC1)c1ccccc1NC(=O)C1CC(=O)N(c2ccc(Cl)cc2)C1` (stereo not shown) is higher in “hERG current change (%, negative = inhibition) at 10uM” value: -76.8% for the first, 2.36% for the second.

Compared with `O=S(=O)(c1ccc(Br)cc1)N1CCN=C1SCc1cccc(F)c1`, `COc1ccc(S(=O)(=O)N2CCC3(CC2)CC(=O)c2ccccc2O3)cc1C` is lower in “hERG current change (%, negative = inhibition) at 10uM” value: 8.08% for the first, -3.6% for the second.

Compared with `COc1ccccc1N1CCN(C(=O)c2cccc(N3C(=O)C4C5C=CC(C5)C4C3=O)c2)CC1` (stereo not shown), `O=C1CC2(CCN(C(=O)c3ccccc3Cl)CC2)Oc2ccccc21` is lower in “hERG current change (%, negative = inhibition) at 10uM” value: 5.22% for the first, -72.7% for the second.

Going from `CCOC(=O)C1=C(C)NC(=S)NC1c1ccc(OCC(=O)N2CCCCCC2)c(OC)c1` (stereo not shown) to `O=C(C(=O)N1CCCC1)c1c[nH]c2ccccc12`, the “hERG current change (%, negative = inhibition) at 10uM” value falls from 14.2% to 7.14%.

Going from `O=C(Nc1nnc(Cc2ccccc2)s1)Nc1ccccc1F` to `Cc1ccc(C)c(NS(=O)(=O)c2cc(C(=O)Nc3ccccc3-c3ccccc3)ccc2C)c1`, the “hERG current change (%, negative = inhibition) at 10uM” value rises from 11.1% to 18.2%.

First: O=C(CCC(=O)c1ccc(F)cc1)Nc1cccnc1
Second: CCCOC(=O)c1ccc(NS(=O)(=O)c2cccs2)cc1
The “hERG current change (%, negative = inhibition) at 10uM” value of the first is higher: 1.31% for the first, -6.88% for the second.

Compared with `COc1ccc(-c2cc(C(F)(F)F)nc(SCC(=O)NCCCN3CCOCC3)n2)cc1`, `CCN(CC)S(=O)(=O)c1ccc(N2CCOCC2)c(NC(=O)COc2ccccc2C)c1` is higher in “hERG current change (%, negative = inhibition) at 10uM” value: -14% for the first, 8.22% for the second.

Compared with `O=C(Oc1ccc(N(C(=O)c2ccncc2)S(=O)(=O)c2cccs2)cc1)c1ccncc1`, `O=C(OCCN(CCOC(=O)c1ccncc1)S(=O)(=O)c1cccs1)c1ccncc1` is lower in “hERG current change (%, negative = inhibition) at 10uM” value: 3.77% for the first, -77.3% for the second.

First: O=C(C(Cl)Cl)N1CCN(Cc2ccccc2)CC1
Second: CC(NC(=S)NCCc1ccccc1)C(c1cccs1)N1CCN(Cc2ccccc2)CC1 (stereo not shown)
The “hERG current change (%, negative = inhibition) at 10uM” value of the first is higher: -4.72% for the first, -41.3% for the second.

Compared with `CN1CCN(c2ccc(S(=O)(=O)N3CCOCC3)cc2NC(=O)COc2ccc(F)cc2Cl)CC1`, `CCN1CCN(c2ccc(S(=O)(=O)N3CCOCC3)cc2NC(=O)COc2ccc(F)cc2Cl)CC1` is higher in “hERG current change (%, negative = inhibition) at 10uM” value: -61.5% for the first, -24.4% for the second.

Compared with `CCN(CC)S(=O)(=O)c1ccc(N2CCN(C)CC2)c(NC(=O)COc2ccc(F)cc2Cl)c1`, `O=C(COc1ccc(F)cc1Cl)Nc1cc(S(=O)(=O)N2CCOCC2)ccc1N1CCCCC1` is higher in “hERG current change (%, negative = inhibition) at 10uM” value: -59% for the first, 4.24% for the second.

Compared with `COc1cc(/C=C(\C#N)c2nc3c(s2)CC(C)CC3)ccc1O` (stereo not shown), `COc1ccc(S(=O)(=O)N2CCC3(CC2)CC(=O)c2ccccc2O3)cc1OC` is higher in “hERG current change (%, negative = inhibition) at 10uM” value: 10.1% for the first, 11.6% for the second.

Going from `O=C1CC2(CCCC2)Oc2ccccc21` to `O=C1CC2(CCN(C(=O)c3c(F)cccc3Cl)CC2)Oc2ccccc21`, the “hERG current change (%, negative = inhibition) at 10uM” value falls from 3.39% to -41.2%.

Going from `CSc1ccccc1C(=O)N1CCCCC1` to `CSc1ccccc1C(=O)N1CCOCC1`, the “hERG current change (%, negative = inhibition) at 10uM” value rises from -9.98% to 20%.

Going from `O=C(C(=O)N1CCOCC1)c1c[nH]c2ccccc12` to `O=C1CC2(CCN(C(=O)C(=O)c3c[nH]c4ccccc34)CC2)Oc2ccccc21`, the “hERG current change (%, negative = inhibition) at 10uM” value falls from 18.3% to -55.3%.

In the case of `CSc1ccccc1C(=O)N1CCC2(CC1)CC(=O)c1ccccc1O2`, the “hERG current change (%, negative = inhibition) at 10uM” value is reported as -61%.
